According to article PMC6753376:

What was measured:
[1] = molecular target: 26S proteasome regulatory subunit RPN9 (UniProt Q04062); assay: cross-link between two proteins; cross-linking mass spectrometry
[2] = molecular target: 26S proteasome regulatory subunit 4 homolog (UniProt P40327); assay: as above
[3] = molecular target: 26S proteasome regulatory subunit 8 homolog (UniProt Q01939); assay: as above
[4] = molecular target: 26S proteasome regulatory subunit RPN6 (UniProt Q12377); assay: as above
Sequence of 26S proteasome regulatory subunit RPN6 (Q12377 whole entry): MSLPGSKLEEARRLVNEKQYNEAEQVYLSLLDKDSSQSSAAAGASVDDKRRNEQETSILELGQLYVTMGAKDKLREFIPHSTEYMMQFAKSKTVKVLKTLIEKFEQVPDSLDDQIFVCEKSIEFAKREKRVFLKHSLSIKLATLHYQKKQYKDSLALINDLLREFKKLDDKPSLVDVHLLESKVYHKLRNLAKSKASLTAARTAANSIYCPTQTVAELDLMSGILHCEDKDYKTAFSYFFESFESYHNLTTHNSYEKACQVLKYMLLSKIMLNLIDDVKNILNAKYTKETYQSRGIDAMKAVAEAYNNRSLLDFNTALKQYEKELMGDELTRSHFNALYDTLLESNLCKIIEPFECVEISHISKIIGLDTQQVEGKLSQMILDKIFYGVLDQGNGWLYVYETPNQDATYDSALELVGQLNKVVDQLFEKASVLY

[5] = molecular target: 26S proteasome regulatory subunit RPN7 (UniProt Q06103); assay: as above
[6] = molecular target: Proteasome subunit alpha type-4 (UniProt P40303); assay: as above
[7] = molecular target: Proteasome subunit beta type-5 (UniProt P30656); assay: as above
[8] = molecular target: Ubiquitin C-terminal hydrolase RPN11 (UniProt P43588); assay: as above
[9] = molecular target: 26S proteasome regulatory subunit 7 homolog (UniProt P33299); assay: as above
Sequence of 26S proteasome regulatory subunit 7 homolog (P33299 whole entry): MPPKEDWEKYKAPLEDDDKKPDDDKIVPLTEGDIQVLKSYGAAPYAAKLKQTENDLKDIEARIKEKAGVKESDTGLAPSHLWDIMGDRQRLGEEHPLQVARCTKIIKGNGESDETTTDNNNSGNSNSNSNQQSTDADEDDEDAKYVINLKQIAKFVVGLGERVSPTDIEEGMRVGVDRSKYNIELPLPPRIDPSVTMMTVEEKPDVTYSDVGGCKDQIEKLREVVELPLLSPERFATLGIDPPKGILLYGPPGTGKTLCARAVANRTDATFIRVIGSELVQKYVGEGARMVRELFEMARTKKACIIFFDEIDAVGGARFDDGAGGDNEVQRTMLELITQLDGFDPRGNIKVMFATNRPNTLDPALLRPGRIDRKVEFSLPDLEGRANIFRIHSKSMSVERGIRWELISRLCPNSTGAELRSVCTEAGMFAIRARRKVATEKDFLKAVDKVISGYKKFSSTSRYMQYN

[10] = molecular target: 26S proteasome regulatory subunit RPN8 (UniProt Q08723); assay: as above
Sequence of 26S proteasome regulatory subunit RPN8 (Q08723 whole entry): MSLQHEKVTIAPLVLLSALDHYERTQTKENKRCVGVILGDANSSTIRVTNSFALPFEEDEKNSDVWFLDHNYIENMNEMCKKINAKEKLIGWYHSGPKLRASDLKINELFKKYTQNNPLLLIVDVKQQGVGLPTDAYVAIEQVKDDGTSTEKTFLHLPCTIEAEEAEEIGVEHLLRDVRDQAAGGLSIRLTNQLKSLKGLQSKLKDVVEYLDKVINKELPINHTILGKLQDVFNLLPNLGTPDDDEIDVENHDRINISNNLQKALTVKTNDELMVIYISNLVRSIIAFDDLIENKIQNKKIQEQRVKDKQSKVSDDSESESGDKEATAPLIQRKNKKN

[11] = molecular target: 26S proteasome subunit RPT4 (UniProt P53549); assay: as above
Sequence of 26S proteasome subunit RPT4 (P53549 whole entry): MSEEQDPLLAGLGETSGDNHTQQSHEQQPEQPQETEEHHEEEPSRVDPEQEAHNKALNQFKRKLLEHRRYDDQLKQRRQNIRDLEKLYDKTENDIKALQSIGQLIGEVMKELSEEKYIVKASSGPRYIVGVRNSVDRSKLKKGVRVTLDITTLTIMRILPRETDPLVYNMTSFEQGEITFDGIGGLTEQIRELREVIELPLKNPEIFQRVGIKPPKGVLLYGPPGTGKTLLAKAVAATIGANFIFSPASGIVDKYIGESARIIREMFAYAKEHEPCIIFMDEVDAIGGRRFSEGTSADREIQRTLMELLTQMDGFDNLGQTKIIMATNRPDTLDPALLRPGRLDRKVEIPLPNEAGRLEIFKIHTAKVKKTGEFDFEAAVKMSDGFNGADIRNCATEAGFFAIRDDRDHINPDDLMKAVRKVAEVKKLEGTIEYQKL

[12] = molecular target: Ubiquitin carboxyl-terminal hydrolase 6 (UniProt P43593); assay: as above
Sequence of Ubiquitin carboxyl-terminal hydrolase 6 (P43593 whole entry): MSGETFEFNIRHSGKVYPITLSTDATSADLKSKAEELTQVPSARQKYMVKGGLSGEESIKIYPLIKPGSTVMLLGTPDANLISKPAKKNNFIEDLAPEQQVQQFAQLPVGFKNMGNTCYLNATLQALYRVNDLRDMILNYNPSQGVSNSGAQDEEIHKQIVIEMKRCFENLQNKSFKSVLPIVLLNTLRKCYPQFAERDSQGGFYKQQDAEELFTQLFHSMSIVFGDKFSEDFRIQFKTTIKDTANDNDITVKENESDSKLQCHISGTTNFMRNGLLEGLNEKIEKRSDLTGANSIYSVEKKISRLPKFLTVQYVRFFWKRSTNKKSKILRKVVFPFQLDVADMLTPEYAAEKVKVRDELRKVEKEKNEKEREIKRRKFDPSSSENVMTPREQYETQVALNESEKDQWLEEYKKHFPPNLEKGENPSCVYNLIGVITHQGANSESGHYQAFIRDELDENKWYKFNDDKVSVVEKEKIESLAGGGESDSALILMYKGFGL

[13] = molecular target: 26S proteasome regulatory subunit 6B homolog (UniProt P33298); assay: as above
[14] = molecular target: 26S proteasome regulatory subunit RPN1 (UniProt P38764); assay: as above
Sequence of 26S proteasome regulatory subunit RPN1 (P38764 whole entry): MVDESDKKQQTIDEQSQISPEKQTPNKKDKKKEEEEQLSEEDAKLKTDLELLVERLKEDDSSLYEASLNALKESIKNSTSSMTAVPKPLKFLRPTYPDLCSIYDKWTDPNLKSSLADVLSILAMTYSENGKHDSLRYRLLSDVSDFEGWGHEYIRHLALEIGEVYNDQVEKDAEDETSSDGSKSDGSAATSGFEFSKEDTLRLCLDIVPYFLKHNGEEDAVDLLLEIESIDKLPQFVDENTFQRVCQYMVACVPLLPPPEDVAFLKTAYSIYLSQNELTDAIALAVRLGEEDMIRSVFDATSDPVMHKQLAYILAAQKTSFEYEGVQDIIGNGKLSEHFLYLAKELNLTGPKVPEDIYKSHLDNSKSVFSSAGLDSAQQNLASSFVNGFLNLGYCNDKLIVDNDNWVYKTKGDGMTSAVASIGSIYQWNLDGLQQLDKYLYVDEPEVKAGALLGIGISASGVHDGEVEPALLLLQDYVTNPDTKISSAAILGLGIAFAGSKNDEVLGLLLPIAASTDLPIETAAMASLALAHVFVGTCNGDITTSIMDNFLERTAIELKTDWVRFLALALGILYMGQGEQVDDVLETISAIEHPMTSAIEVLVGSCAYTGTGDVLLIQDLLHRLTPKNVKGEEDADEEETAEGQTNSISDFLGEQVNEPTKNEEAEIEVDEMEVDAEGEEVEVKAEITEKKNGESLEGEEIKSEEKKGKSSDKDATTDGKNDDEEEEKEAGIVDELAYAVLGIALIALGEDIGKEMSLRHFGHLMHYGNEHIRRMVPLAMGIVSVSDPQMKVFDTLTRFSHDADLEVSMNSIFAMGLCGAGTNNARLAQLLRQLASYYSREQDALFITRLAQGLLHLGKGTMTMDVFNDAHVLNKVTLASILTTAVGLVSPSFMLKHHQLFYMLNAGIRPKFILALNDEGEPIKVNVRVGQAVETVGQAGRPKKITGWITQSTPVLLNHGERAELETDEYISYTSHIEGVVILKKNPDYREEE

[15] = molecular target: Probable 26S proteasome regulatory subunit p28 (UniProt P50086); assay: as above
[16] = molecular target: 26S proteasome regulatory subunit RPN5 (UniProt Q12250); assay: as above
Sequence of 26S proteasome regulatory subunit RPN5 (Q12250 whole entry): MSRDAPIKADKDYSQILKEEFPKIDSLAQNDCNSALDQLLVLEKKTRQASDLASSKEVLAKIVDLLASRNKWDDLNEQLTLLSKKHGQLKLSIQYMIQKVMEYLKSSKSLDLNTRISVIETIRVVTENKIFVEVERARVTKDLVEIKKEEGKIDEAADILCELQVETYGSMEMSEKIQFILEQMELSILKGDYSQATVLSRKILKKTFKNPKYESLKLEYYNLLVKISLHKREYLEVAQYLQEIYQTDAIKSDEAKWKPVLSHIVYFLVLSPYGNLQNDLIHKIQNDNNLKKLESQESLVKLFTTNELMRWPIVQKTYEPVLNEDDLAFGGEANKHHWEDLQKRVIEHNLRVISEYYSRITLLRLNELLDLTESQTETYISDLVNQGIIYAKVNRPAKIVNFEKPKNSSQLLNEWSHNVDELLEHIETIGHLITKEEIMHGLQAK

[17] = molecular target: Proteasome subunit alpha type-6 (UniProt P40302); assay: as above
[18] = molecular target: Proteasome subunit beta type-7 (UniProt P30657); assay: as above
[19] = molecular target: Proteasome subunit beta type-1 (UniProt P38624); assay: as above
[20] = molecular target: 26S proteasome subunit RPT4 (UniProt P53549); assay: cross-link between two proteins; affinity purification or IP with mass spectrometry; cross-linking mass spectrometry
[21] = molecular target: Proteasome subunit alpha type-1 (UniProt P21243); assay: cross-link between two proteins; cross-linking mass spectrometry

Measured: listed as a hit

Sequence of 26S proteasome regulatory subunit RPN9 (Q04062 whole entry): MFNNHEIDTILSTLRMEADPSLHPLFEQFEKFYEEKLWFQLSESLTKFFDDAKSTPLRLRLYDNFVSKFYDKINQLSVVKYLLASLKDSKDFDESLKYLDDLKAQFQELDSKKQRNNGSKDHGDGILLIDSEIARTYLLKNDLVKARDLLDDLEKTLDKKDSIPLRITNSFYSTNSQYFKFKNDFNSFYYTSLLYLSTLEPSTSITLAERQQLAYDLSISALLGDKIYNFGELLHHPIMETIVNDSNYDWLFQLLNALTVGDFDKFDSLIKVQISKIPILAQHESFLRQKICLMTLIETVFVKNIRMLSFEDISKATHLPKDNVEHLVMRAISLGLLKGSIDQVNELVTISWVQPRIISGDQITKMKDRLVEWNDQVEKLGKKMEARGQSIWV
Sequence of 26S proteasome regulatory subunit 8 homolog (Q01939 whole entry): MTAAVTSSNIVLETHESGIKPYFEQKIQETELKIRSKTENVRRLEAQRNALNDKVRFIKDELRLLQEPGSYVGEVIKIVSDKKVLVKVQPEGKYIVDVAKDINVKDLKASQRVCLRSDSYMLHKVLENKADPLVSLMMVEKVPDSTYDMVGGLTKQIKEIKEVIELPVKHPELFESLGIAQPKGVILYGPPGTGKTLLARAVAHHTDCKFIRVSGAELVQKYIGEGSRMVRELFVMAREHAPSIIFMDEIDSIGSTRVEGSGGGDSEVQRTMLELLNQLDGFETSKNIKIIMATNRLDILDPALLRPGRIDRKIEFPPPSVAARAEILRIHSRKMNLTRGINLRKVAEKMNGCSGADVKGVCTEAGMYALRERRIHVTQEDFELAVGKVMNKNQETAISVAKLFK
Sequence of 26S proteasome regulatory subunit 4 homolog (P40327 whole entry): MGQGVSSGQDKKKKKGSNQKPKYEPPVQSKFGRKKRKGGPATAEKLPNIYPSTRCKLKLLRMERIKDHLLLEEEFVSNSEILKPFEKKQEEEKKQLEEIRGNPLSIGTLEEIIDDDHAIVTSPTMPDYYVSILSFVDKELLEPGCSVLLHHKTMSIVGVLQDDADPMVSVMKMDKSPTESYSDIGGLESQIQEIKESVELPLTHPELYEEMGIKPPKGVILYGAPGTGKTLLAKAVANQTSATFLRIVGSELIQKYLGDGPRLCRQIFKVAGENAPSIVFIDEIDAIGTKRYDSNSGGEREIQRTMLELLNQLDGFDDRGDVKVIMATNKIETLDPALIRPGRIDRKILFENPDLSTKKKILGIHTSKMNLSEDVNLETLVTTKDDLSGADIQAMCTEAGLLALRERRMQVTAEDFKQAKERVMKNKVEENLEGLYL

26S proteasome regulatory subunit RPN12, P32496
yes: [1]

Proteasome subunit alpha type-3, P23638
yes: [2] | [3] | [4] | [5] | [6]

Proteasome subunit beta type-4, P22141
yes: [7]

Proteasome subunit alpha type-4, P40303
yes: [2] | [3]

26S proteasome regulatory subunit RPN10, P38886
yes: [8]

Probable 26S proteasome regulatory subunit p28, P50086
yes: [3] | [4]

Proteasome subunit alpha type-5, P32379
yes: [9]

26S proteasome regulatory subunit RPN1, P38764
yes: [2] | [3] | [5] | [10] | [11] | [8] | [12]

26S proteasome regulatory subunit RPN2, P32565
yes: [13] | [9] | [14] | [4] | [10] | [8]

26S proteasome regulatory subunit 6B homolog, P33298
yes: [2] | [9] | [14] | [4] | [10] | [15] | [8]

26S proteasome regulatory subunit 6A, P33297
yes: [13] | [3] | [16] | [10]

Proteasome subunit beta type-6, P23724
yes: [17] | [7] | [18]

Proteasome subunit alpha type-2, P23639
yes: [13] | [3] | [4]

26S proteasome regulatory subunit 7 homolog, P33299
yes: [3] | [14] | [5] | [10] | [11] | [6] | [12]

Proteasome subunit alpha type-1, P21243
yes: [13] | [16] | [11] | [19] | [18]

26S proteasome subunit RPT4, P53549
yes: [3] | [16] | [10] | [1]

Heat shock protein SSA1, P10591
yes: [20]

26S proteasome regulatory subunit 4 homolog, P40327
yes: [11] | [12]

26S proteasome regulatory subunit 8 homolog, Q01939
yes: [4] | [5] | [10]

Probable proteasome subunit alpha type-7, P21242
yes: [16] | [11] | [21]

Ubiquitin C-terminal hydrolase RPN11, P43588
yes: [1]
